# Measurements taken from article PMC5540273 (PLoS ONE, 2017).
# Experiments:
# Settings in all cases: concentration: 1 μM, replicates: in singlicate; n = 1
# LYN = test system: LYN
# LZK = test system: T1, LZK
# T1 construct: gene MAP3K13
# MAK = test system: MAK
# MAP3K15 = test system: MAP3K15
# MAP3K1 = test system: MAP3K1
# MAP3K2 = test system: MAP3K2
# MAP3K3 = test system: MAP3K3
# MAP3K4 = test system: MAP3K4
# MAP4K2 = test system: MAP4K2
# MAP4K3 = test system: MAP4K3
# MAP4K4 = test system: MAP4K4
# MAP4K5 = test system: MAP4K5
# MAPKAPK2 = test system: MAPKAPK2
# MAPKAPK5 = test system: MAPKAPK5
# MARK1 = test system: MARK1
# MARK2 = test system: MARK2
# MARK3 = test system: MARK3
# MARK4 = test system: MARK4
# MAST1 = test system: MAST1
# MEK1 = test system: T2, MEK1
# T2 construct: gene MAP2K1
# 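Further: KINOMEscan kinase panel screen.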
Structure (SMILES),%Inh (LYN) [%],%Inh (LZK) [%],%Inh (MAK) [%],%Inh (MAP3K15) [%],%Inh (MAP3K1) [%],%Inh (MAP3K2) [%],%Inh (MAP3K3) [%],%Inh (MAP3K4) [%],%Inh (MAP4K2) [%],%Inh (MAP4K3) [%],%Inh (MAP4K4) [%],%Inh (MAP4K5) [%],%Inh (MAPKAPK2) [%],%Inh (MAPKAPK5) [%],%Inh (MARK1) [%],%Inh (MARK2) [%],%Inh (MARK3) [%],%Inh (MARK4) [%],%Inh (MAST1) [%],%Inh (MEK1) [%]
Cc1cccc(-c2nc(Nc3ccc4[nH]ncc4c3)c3ccccc3n2)n1 [GW857175],17,10,0,0,38,36,0,14,39,0,0,0,0,28,16,0,0,0,1,25
Cn1ccc2ncnc(Oc3ccc(Nc4nc5ccccc5[nH]4)cc3)c21,0,0,5,0,0,0,0,0,0,9,0,0,0,0,0,9,0,13,0,0
Cc1ccc(C(=O)Nc2ccc(Nc3ccnc4cc(-c5ccccn5)ccc34)cc2O)cc1.Cl [GW440146],44,10,25,21,3,0,0,25,0,0,0,70,18,0,0,0,2,4,0,0
Cc1c(O)cccc1Nc1ccnc2ccc(C(F)(F)F)cc12.Cl [GW466413],0,14,0,0,2,22,47,0,0,0,0,0,8,0,0,0,0,2,0,0
Clc1cc(Cl)cc(Nc2ccnc(Nc3cc(Cl)cc(Cl)c3)n2)c1 [GSK175726],23,0,25,0,0,0,0,0,0,0,0,0,0,0,0,16,0,0,0,0
O=C(Nc1n[nH]c2nc(-c3nccs3)c(Br)cc12)C1CCCC1 [SB-742609],0,0,75,6,15,5,0,28,0,0,2,4,22,0,0,0,0,0,0,0
O=C(Nc1n[nH]c2cc(-c3cccc(F)c3F)ccc12)C1CC1 [SB-733894],0,100,21,0,4,6,30,0,0,12,32,0,0,0,27,25,0,7,18,1
Cc1ccc(NC(=O)Nc2cc(C(C)(C)C)nn2-c2ccccc2)cc1 [GSK1014915],0,0,10,16,17,17,0,3,0,10,19,11,25,0,0,0,17,10,0,0
CC(C)(C)c1ccc(C(=O)Nc2cn3cc(-c4cccnc4)ccc3n2)cc1,16,0,46,46,1,9,26,17,0,5,15,0,0,0,36,27,0,38,0,3
Cc1cc(N2Cc3ccccc3C2)nc(Nc2ccc(S(=O)(=O)N3CCOCC3)cc2)n1.Cl [GSK1669917],0,0,14,0,0,0,0,2,0,0,0,0,4,0,0,0,12,0,0,0
C[C@@H]1CCCCN1c1cc(-c2ccc3c(N)n[nH]c3c2)nc(N)n1 [GSK2258759],0,0,22,0,0,0,0,0,0,1,0,0,4,0,0,0,0,0,0,27
